In PubChem BioAssay AID1159580 (chemical genetic matrix, 2015):
The whole screen tested about 5,500 compounds, of which about 2,000 (36%) were called active. About 18% were inconclusive and are not listed. No stated cut-off is given here; in the data, active means normalized growth mostly below about 0.91 (no sharp cut-off); inconclusive means no clear call, values can overlap the other calls; inactive means mostly above about 0.92. This is one part of the list.

Assay: chemical genetic growth profiling, strain panel (AID 1159580);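 further: tested at 20 µM; growth read once vehicle control cultures reached saturation at 30 °C; 1 = growth at the plate median or of vehicle wells; lower values mean less growth of the strain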
Settings: growth OD
[1] = S. cerevisiae deletion strains, locus YAR019C, strain CDC15, active compounds read low
[2] = S. cerevisiae deletion strains, locus YBL105C, strain PKC1, active compounds read low
[3] = S. cerevisiae deletion strains, locus YBR135W, strain CKS1, active compounds read low
[4] = S. cerevisiae deletion strains, locus YBR136W, strain MEC1, active compounds read low
[5] = S. cerevisiae deletion strains, locus YBR160W, strain CDC28, active compounds read low
[6] = S. cerevisiae deletion strains, locus YDL017W, strain CDC7, active compounds read low
[7] = S. cerevisiae deletion strains, locus YDL028C, strain MPS1, active compounds read low
[8] = S. cerevisiae deletion strains, locus YDL101C, strain DUN1, active compounds read low
[9] = S. cerevisiae deletion strains, locus YDL108W, strain KIN28, active compounds read low
[10] = S. cerevisiae deletion strains, locus YDL132W, strain cdc53, active compounds read low
[11] = S. cerevisiae deletion strains, locus YDL214C, strain PRR2, active compounds read low
[12] = S. cerevisiae deletion strains, locus YDR052C, strain DBF4, active compounds read low
[13] = S. cerevisiae deletion strains, locus YDR054C, strain cdc34, active compounds read low
[14] = S. cerevisiae deletion strains, locus YDR226W, strain ADK1, active compounds read low
[15] = S. cerevisiae deletion strains, locus YDR477W, strain SNF1, active compounds read low
[16] = S. cerevisiae deletion strains, locus YER123W, strain YCK3, active compounds read low
[17] = S. cerevisiae deletion strains, locus YER133W, strain GLC7, active compounds read low
[18] = S. cerevisiae deletion strains, locus YFL009W, strain cdc4, active compounds read low
[19] = S. cerevisiae deletion strains, locus YFL029C, strain CAK1, active compounds read low
[20] = S. cerevisiae deletion strains, locus YFR003C, strain YPI1, active compounds read low
[21] = S. cerevisiae deletion strains, locus YFR019W, strain FAB1, active compounds read low
[22] = S. cerevisiae deletion strains, locus YFR028C, strain CDC14, active compounds read low
[23] = S. cerevisiae deletion strains, locus YGR040W, strain KSS1, active compounds read low
[24] = S. cerevisiae deletion strains, locus YGR052W, strain FMP48, active compounds read low
[25] = S. cerevisiae deletion strains, locus YGR092W, strain DBF2, active compounds read low
[26] = S. cerevisiae deletion strains, locus YHR030C, strain SLT2, active compounds read low
[27] = S. cerevisiae deletion strains, locus YHR079C, strain IRE1, active compounds read low
[28] = S. cerevisiae deletion strains, locus YHR082C, strain KSP1, active compounds read low
[29] = S. cerevisiae deletion strains, locus YHR205W, strain SCH9, active compounds read low
[30] = S. cerevisiae deletion strains, locus YIL147C, strain SLN1, active compounds read low
[31] = S. cerevisiae deletion strains, locus YJL095W, strain BCK1, active compounds read low
[32] = S. cerevisiae deletion strains, locus YJL128C, strain PBS2, active compounds read low
[33] = S. cerevisiae deletion strains, locus YJL157C, strain FAR1, active compounds read low
[34] = S. cerevisiae deletion strains, locus YJR016C, strain ILV3, active compounds read low
[35] = S. cerevisiae deletion strains, locus YJR066W, strain TOR1 (second series), active compounds read low
[36] = S. cerevisiae deletion strains, locus YJR066W, strain TOR1, active compounds read low
[37] = S. cerevisiae deletion strains, locus YKL048C, strain ELM1, active compounds read low
[38] = S. cerevisiae deletion strains, locus YKL067W, strain YNK1, active compounds read low
[39] = S. cerevisiae deletion strains, locus YKL101W, strain HSL1, active compounds read low
[40] = S. cerevisiae deletion strains, locus YKL193C, strain SDS22, active compounds read low
[41] = S. cerevisiae deletion strains, locus YKL203C, strain TOR2, active compounds read low
[42] = S. cerevisiae deletion strains, locus YLR113W, strain HOG1, active compounds read low
[43] = S. cerevisiae deletion strains, locus YLR133W, strain CKI1, active compounds read low
[44] = S. cerevisiae deletion strains, locus YLR403W, strain SFP1, active compounds read low
[45] = S. cerevisiae deletion strains, locus YML070W, strain DAK1, active compounds read low
[46] = S. cerevisiae deletion strains, locus YMR001C, strain CDC5, active compounds read low
[47] = S. cerevisiae deletion strains, locus YMR205C, strain PFK2 (second series), active compounds read low
[48] = S. cerevisiae deletion strains, locus YMR277W, strain FCP1, active compounds read low
[49] = S. cerevisiae deletion strains, locus YNL006W, strain LST8, active compounds read low
[50] = S. cerevisiae deletion strains, locus YNL020C, strain ARK1, active compounds read low
[51] = S. cerevisiae deletion strains, locus YNL161W, strain CBK1, active compounds read low
[52] = S. cerevisiae deletion strains, locus YNL183C, strain NPR1, active compounds read low
[53] = S. cerevisiae deletion strains, locus YNL207W, strain RIO2, active compounds read low
[54] = S. cerevisiae deletion strains, locus YNL222W, strain SSU72, active compounds read low
[55] = S. cerevisiae deletion strains, locus YNL307C, strain MCK1 (second series), active compounds read low
[56] = S. cerevisiae deletion strains, locus YOL078W, strain AVO1, active compounds read low
[57] = S. cerevisiae deletion strains, locus YOL136C, strain PFK27, active compounds read low
[58] = S. cerevisiae deletion strains, locus YOR061W, strain CKA2, active compounds read low
[59] = S. cerevisiae deletion strains, locus YOR119C, strain RIO1, active compounds read low
[60] = S. cerevisiae deletion strains, locus YOR231W, strain MKK1, active compounds read low
[61] = S. cerevisiae deletion strains, locus YOR329C, strain SCD5, active compounds read low
[62] = S. cerevisiae deletion strains, locus YPL031C, strain PHO85, active compounds read low
[63] = S. cerevisiae deletion strains, locus YPL153C, strain RAD53, active compounds read low
[64] = S. cerevisiae deletion strains, locus YPL204W, strain HRR25, active compounds read low
[65] = S. cerevisiae deletion strains, locus YPL209C, strain IPL1, active compounds read low
[66] = S. cerevisiae deletion strains, locus YPL256C, strain CLN2, active compounds read low
[67] = S. cerevisiae deletion strains, locus YPR025C, strain CCL1, active compounds read low
[68] = S. cerevisiae deletion strains, locus YPR106W, strain ISR1, active compounds read low
[69] = S. cerevisiae deletion strains, locus YPR111W, strain DBF20, active compounds read low
[70] = S. cerevisiae deletion strains, strain NNK1, active compounds read low
[71] = S. cerevisiae deletion strains, strain TSCII, active compounds read low
[72] = S. cerevisiae deletion strains, locus YAL013W, strain DEP1, active compounds read low
[73] = S. cerevisiae deletion strains, locus YBR229C, strain ROT2, active compounds read low
[74] = S. cerevisiae deletion strains, locus YDL134C, strain PPH21, active compounds read low
[75] = S. cerevisiae deletion strains, locus YDR150W, strain NUM1, active compounds read low
[76] = S. cerevisiae deletion strains, locus YEL061C, strain CIN8, active compounds read low
[77] = S. cerevisiae deletion strains, locus YGR078C, strain PAC10, active compounds read low
[78] = S. cerevisiae deletion strains, locus YHR087W, strain rtc3, active compounds read low
[79] = S. cerevisiae deletion strains, locus YJR043C, strain POL32, active compounds read low
[80] = S. cerevisiae deletion strains, locus YJR075W, strain HOC1, active compounds read low
[81] = S. cerevisiae deletion strains, locus YLR039C, strain RIC1, active compounds read low
[82] = S. cerevisiae deletion strains, locus YLR058C, strain SHM2 (second series), active compounds read low
[83] = S. cerevisiae deletion strains, locus YLR085C, strain ARP6, active compounds read low
[84] = S. cerevisiae deletion strains, locus YLR262C, strain YPT6, active compounds read low
[85] = S. cerevisiae deletion strains, locus YML094W, strain GIM5, active compounds read low
[86] = S. cerevisiae deletion strains, locus YMR219W, strain ESC1, active compounds read low
[87] = S. cerevisiae deletion strains, locus YMR263W, strain SAP30, active compounds read low
[88] = S. cerevisiae deletion strains, locus YNL153C, strain GIM3, active compounds read low
[89] = S. cerevisiae deletion strains, locus YNL298W, strain CLA4 (second series), active compounds read low
[90] = S. cerevisiae deletion strains, locus YNL322C, strain KRE1, active compounds read low
[91] = S. cerevisiae deletion strains, locus YNR030W, strain Alg12, active compounds read low
[92] = S. cerevisiae deletion strains, locus YOL006C, strain TOP1, active compounds read low
[93] = S. cerevisiae deletion strains, locus YPL055C, strain LGE1, active compounds read low
[94] = S. cerevisiae deletion strains, locus YPL241C, strain CIN2, active compounds read low
[95] = S. cerevisiae deletion strains, locus YPR135W, strain CTF4, active compounds read low

Measured: normalized growth

CC1CCc2c(sc3ncnc(Sc4ccccc4)c23)C1 (centres undefined)
inactive: [1] 0.992 | [2] 0.972 | [3] 0.979 | [4] 0.978 | [5] 0.983 | [6] 0.981 | [7] 0.978 | [8] 0.978 | [9] 0.976 | [10] 0.977 | [11] 0.945 | [12] 0.98 | [13] 0.981 | [14] 0.979 | [15] 0.952 | [16] 0.926 | [17] 0.956 | [18] 0.983 | [19] 0.987 | [20] 0.977 | [21] 0.966 | [22] 0.975 | [23] 0.937 | [24] 1 | [25] 0.991 | [27] 1.11 | [28] 1.06 | [29] 0.992 | [30] 0.977 | [31] 0.996 | [32] 0.94 | [33] 0.962 | [34] 0.984 | [35] 0.948 | [36] 1.09 | [37] 0.966 | [38] 0.948 | [39] 0.931 | [40] 0.983 | [41] 1.04 | [42] 0.886 | [43] 0.946 | [44] 0.968 | [45] 0.936 | [46] 0.984 | [47] 0.95 | [48] 0.98 | [49] 0.99 | [50] 0.943 | [51] 0.98 | [52] 1.03 | [53] 0.976 | [54] 0.989 | [55] 0.969 | [56] 0.976 | [57] 0.913 | [58] 0.935 | [59] 1.02 | [60] 0.925 | [61] 0.983 | [62] 0.945 | [63] 0.941 | [64] 0.92 | [65] 0.982 | [66] 1.02 | [67] 0.982 | [68] 0.984 | [69] 0.96 | [70] 0.981 | [71] 0.979
active: [26] 1.19 [resistant]

COC(=O)Cc1nc(NC(=O)c2ccccc2)sc1C
inactive: [72] 1.02 | [73] 1 | [8] 0.972 | [74] 1.01 | [75] 0.994 | [76] 1.02 | [77] 0.999 | [26] 0.977 | [78] 0.98 | [79] 1.01 | [80] 1 | [81] 1.02 | [82] 1 | [83] 0.889 | [84] 1.12 | [85] 0.948 | [86] 0.994 | [87] 1 | [88] 1 | [89] 1.02 | [90] 1.01 | [91] 0.983 | [92] 0.976 | [93] 0.927 | [94] 0.944 | [95] 1

Cc1ccc(C(=O)Nc2ccc3ccccc3n2)cc1
inactive: [1] 0.956 | [2] 0.954 | [3] 0.958 | [4] 0.965 | [5] 0.95 | [6] 0.964 | [7] 0.964 | [8] 0.96 | [9] 0.963 | [10] 0.96 | [11] 0.92 | [12] 0.976 | [13] 0.94 | [14] 0.956 | [15] 0.937 | [16] 0.906 | [17] 0.929 | [18] 0.954 | [19] 0.956 | [20] 0.961 | [21] 0.983 | [22] 0.944 | [23] 0.925 | [24] 0.99 | [25] 0.892 | [26] 0.938 | [27] 0.933 | [28] 0.994 | [29] 0.954 | [30] 0.963 | [31] 0.952 | [32] 0.954 | [33] 0.917 | [34] 0.946 | [35] 0.918 | [36] 0.978 | [37] 0.948 | [38] 0.93 | [39] 0.95 | [40] 0.957 | [41] 0.986 | [43] 0.944 | [44] 0.934 | [45] 0.901 | [46] 0.966 | [47] 0.941 | [48] 0.956 | [49] 0.966 | [50] 0.947 | [51] 0.944 | [52] 0.959 | [53] 0.964 | [54] 0.95 | [55] 0.93 | [56] 0.958 | [57] 0.92 | [58] 0.964 | [59] 1.01 | [60] 0.921 | [61] 0.962 | [62] 0.948 | [63] 0.928 | [64] 0.937 | [65] 0.949 | [66] 0.876 | [67] 0.959 | [68] 0.949 | [69] 0.945 | [70] 0.956 | [71] 0.957
active: [42] 0.857

Cc1ccc(C(=O)NNC(=O)c2ccncc2)c(C)c1
inactive: [72] 0.994 | [73] 0.993 | S. cerevisiae deletion strains, locus YCL061C, strain MRC1, active compounds read low 1.01 | [8] 1.02 | [74] 1 | [75] 0.925 | [76] 0.993 | [77] 1 | S. cerevisiae deletion strains, locus YGR229C, strain SMI1, active compounds read low 1.01 | [26] 1.01 | [78] 1 | [79] 1.01 | [80] 1.03 | S. cerevisiae deletion strains, locus YKL190W, strain CNB1, active compounds read low 1.01 | [81] 1.03 | [82] 0.994 | [83] 0.98 | [84] 1.02 | [85] 0.983 | [86] 0.988 | [87] 0.965 | S. cerevisiae deletion strains, locus YMR307W, strain GAS1, active compounds read low 1.01 | [88] 1.01 | [89] 1.03 | [90] 0.991 | [91] 1.01 | [92] 1.06 | [93] 0.934 | [94] 0.998 | [95] 1.08 | S. cerevisiae strains, strain wild type, active compounds read low 1.01
